Screening results as filed in PubChem BioAssay.
GLS inhibitor: inhibitors of human glutaminase (GLS); 410,000 compounds, 0.21% hits; AID 624170; GLS enzymatic activity, qHTS titration; Potency, µM (titrated, usually from 45.5 µM), for the others: at the highest dose activity change, negative = inhibition, actives largely listed as inhibitors; further: potency means the concentration at half of the fitted maximal effect; on the % scale 0 is the no-effect control and ±100 the full control effect
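hKGA in 45 mM KH2PO4 (pH 8.2), 0.02% Tween-20 with compound, then 1mM L-Glutamine (stock as added) plus glutamate oxidase/HRP/Amplex red coupling mix. Fluorescence read initially and after 30 min at RT; signal change reflects glutamate formation.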
IDH1 R132H inh: blocks human mutant IDH1 R132H enzyme | IDH1-R132H enzyme, NADPH consumption, diaphorase/resazurin fluorescence | AID 602179 | Potency, µM (doses to about 76.6 µM), for inactives: at the top dose activity change, negative = inhibition, most hits filed as inhibitors | 390,000 compounds, 0.093% hits; further: potency means the concentration at half of the fitted maximal effect; on the % scale 0 is the no-effect control and ±100 the full control effect; nearly all actives have a fitted effect of over 65% in size
Target sequence (O75874 whole entry R132H, stated change not applied): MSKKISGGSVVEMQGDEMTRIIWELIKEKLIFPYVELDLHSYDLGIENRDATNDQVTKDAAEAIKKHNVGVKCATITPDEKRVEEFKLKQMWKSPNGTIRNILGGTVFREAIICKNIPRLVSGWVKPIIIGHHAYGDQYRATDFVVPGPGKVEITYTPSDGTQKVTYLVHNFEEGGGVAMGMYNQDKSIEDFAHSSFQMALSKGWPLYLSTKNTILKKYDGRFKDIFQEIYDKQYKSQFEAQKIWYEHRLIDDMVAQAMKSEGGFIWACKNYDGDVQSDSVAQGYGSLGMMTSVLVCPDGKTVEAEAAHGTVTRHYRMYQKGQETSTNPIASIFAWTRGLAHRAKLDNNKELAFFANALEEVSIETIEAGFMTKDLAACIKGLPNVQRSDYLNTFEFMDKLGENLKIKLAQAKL
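IDH1-R132H (0.5 ug/mL dispensed) in pH 7.5 Tris buffer was preincubated 30 min with compound, then given a substrate mix of 0.016 mM NADPH and 2 mM alpha-KG for 80 min at room temperature; remaining NADPH was read by diaphorase/resazurin fluorescence.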
rTrxR1 inhibitor: inhibitors of rat thioredoxin reductase 1. recombinant rTrxR1, NADPH fluorescence consumption, selenite substrate. Potency, µM (highest dose often 114 µM), for inactives: top-dose activity change, negative = inhibition, hits mostly inhibitors. 390,000 compounds, 1% hits. O89049. AID 588453; further: potency means the concentration at half of the fitted maximal effect; on the % scale 0 is the no-effect control and ±100 the full control effect; nearly all actives have a fitted effect of over 65% in size
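Rat TrxR1 (90 nM in the dispensed reagent) was pre-reduced with 400 uM NADPH for 5 min at room temperature, then incubated with compound for 15 min. After 400 uM selenite was added, NADPH fluorescence (Ex 340/Em 450 nm) was followed for 8 min.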
TrxR1 substrate: substrates of rat thioredoxin reductase 1; AID 588456; Potency, µM (series often up to 114 µM), inactives show at the highest dose activity change, negative = substrate turnover; purified TrxR1 substrate turnover, NADPH consumption readout; O89049; 390,000 compounds, 0.01% hits; further: potency means the concentration at half of the fitted maximal effect; on the % scale 0 is the no-effect control and ±100 the full control effect; nearly all actives have a fitted effect of over 50% in size
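Rat TrxR1, dispensed at 90 nM, was prereduced with 400 uM NADPH (final) for 5 min at ~22 deg C, then incubated with compound 15 min before 400 uM selenite. A first-read NADPH fluorescence drop versus no-compound background flagged substrates.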
IDH1 autofl: autofluorescence interference, mutant IDH1 hit counter-screen; shares compounds with IDH1 R132H inh; Resorufin detection reagent fluorescence interference, cell-free; inhibition of signal, % at 51.2 µM; 750 tested, under 10 active;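 further: 0% = wells with normal resorufin and full inhibition = wells lacking resorufin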
IDH1 WT: inhibits human wild-type IDH1, mutant selectivity check; shares compounds with IDH1 R132H inh; Potency, µM (top dose mostly 115 µM), for inactives: top-dose activity change, negative = inhibition, usual class: inhibitors; 750 compounds, 9% hits; AID 623995; WT IDH1 enzyme, NADPH diaphorase/resazurin fluorescence;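 further: potency means the concentration at half of the fitted maximal effect; 0% = full WT IDH1 enzyme control and full inhibition = no enzyme wells; nearly all actives have a fitted effect of over 55% in size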
Target sequence (O75874 whole entry, looked up): as the sequence (O75874 whole entry R132H, stated change not applied) above, with H132R counted along it
mIDH1 confirm: confirmation of human mutant IDH1 inhibitors | shares compounds with IDH1 R132H inh | IDH1 R132H enzyme, NADPH diaphorase/resazurin fluorescence | Potency, µM (highest dose often 76.6 µM), for inactives: top-dose activity change, negative = inhibition, usual class: inhibitors | 750 compounds, 83% hits; further: potency means the concentration at half of the fitted maximal effect; nearly all actives have a fitted effect of over 50% in size
* hit, by the source's call; ? = inconclusive; . = no result shown; [ ] = remark or other dose. The list is not random: actives were taken first. Their share in the collection is about 1.2%. The call rests on the fitted dose curve; in most records, active means well fitted curve in the direction sought with a large enough effect; inconclusive means small, poorly fitted or top-dose-only effect, or another doubt; inactive means no such curve, though single readings can be large; an effect the other way counts as inactive or inconclusive.

SMILES	GLS inhibitor	IDH1 R132H inh	rTrxR1 inhibitor	TrxR1 substrate	IDH1 autofl	IDH1 WT	mIDH1 confirm
CC(=O)NC1C(=O)N(CCN2CCOCC2)c2ccc(Cl)cc21 (stereo not drawn)	?	41µM*	-2%	0%	5	?	-118%
O=C(O)CCN1C(=O)/C(=C2\C(=O)N(Cc3ccc(F)cc3)c3ccccc32)SC1=S	-32%	9.3µM*	-1%	-6%	-1	-12%	4µM*
Cc1cc(C(=O)CCl)c(C)n1-c1cccc(S(=O)(=O)N2CCOCC2)c1	-14%	?	?	2%[57.1 µM]	3	-2%	40µM*
CCOc1ccc(C2C(C(N)=O)=C(C)Nc3nc(SCc4ccccc4F)nn32)cc1 (stereo not drawn)	-3%	2%	8%	4%[2.29 µM]	.	.	.
CC(=O)N(C(C)=O)N1C(=O)/C(=C/c2ccc(Cl)cc2)SC1=S	?	?	?	-10%[57.1 µM]	7	-19%	50µM*
Cc1cccc(C)c1-n1ncc(C(=O)NCCCN2CCC(C)CC2)c1C1CCN(C(=O)OC(C)(C)C)CC1	-15%	21%	-1%	0%	.	.	.
COCCNC(=O)C1(C)CCN(C(=O)c2cc(-c3ccccc3)cs2)C1 (stereo not drawn)	0%	.	.	.	.	.	.
Cc1cc(C)cc(Nc2ccc([N+](=O)[O-])nc2[N+](=O)[O-])c1	-2%	0%	-3%	4%	.	.	.
CCC(Sc1nc(C)cc(C)n1)C(=O)Nc1cc(C)on1 (stereo not drawn)	15%	11%	16%	1%	.	.	.
COc1ccc(-c2c(-c3ccsc3)oc(=O)c3cc(OC)c(OC)cc23)cn1	-1%	28µM*	24%	14%	0	-3%	8.9µM*
COc1ccc(N(Cc2ccccc2)C(=O)c2nc(SC)ncc2Cl)cc1	-7%	18%	20%	-2%	.	.	.
Cc1cc(C)c2c(=N)c3ccccc3n(CCCCCCCCn3c4ccccc4c(=N)c4c(C)cc(C)nc43)c2n1	-27%	52µM*	-8%	5%	-9	2%	28µM*
COc1ccc2nc(NC(=O)c3nc(S(=O)(=O)Cc4ccc(C)cc4)ncc3Cl)sc2c1	-2%	0%	-7%	-5%	.	.	.
CCOCCCn1c(SCC(=O)NCc2ccccc2)nc2c(sc3ccccc32)c1=O	-4%	9%	22%[57.1 µM]	6%[57.1 µM]	.	.	.
Cc1cccc(NC(c2ccccc2C)c2ccc3ccc(C)nc3c2O)n1 (stereo not drawn)	34%	-21%	?	5%	.	.	.
O=C(COc1ccccc1Cl)NCc1ccco1	14%	-2%	-2%	10%[0.457 µM]	.	.	.
Cc1cc(C)cc(N(C(=O)CCC(=O)Nc2cc(C)on2)C(C(=O)NC2CCCC2)c2ccco2)c1 (stereo not drawn)	5%	?	6%[57.1 µM]	-1%[57.1 µM]	3	13%	25µM*
CC(C)(C)n1nnnc1C(c1cccs1)N(Cc1cccnc1)Cc1ccccc1Cl (stereo not drawn)	-11%	?	-6%	-9%	3	1%	20µM*
C=CS(=O)(=O)c1ccc(Oc2ccc(S(=O)(=O)C=C)cc2)cc1	20%	32µM*	5µM*	-4%	1	?	11µM*
COc1ccc(N(C(=O)Cn2cnc3ccccc32)C(C(=O)NC2CCCCC2)c2ccccc2)cc1 (stereo not drawn)	-8%	9.3µM*	0%	-4%	1	-6%	2.8µM*
COC(=O)c1c(NC(=O)c2cc3ccccc3c(=O)o2)sc2c1CCCC2	-8%	1%	26%	4%	.	.	.
CCS(=O)(=O)c1ncc(Cl)c(C(=O)Nc2c(C(=O)Nc3cccc(C)c3)oc3ccccc23)n1	1%	-19%	9%	6%	.	.	.
C=C1CC2(CC(c3ccccc3)OC(c3ccccc3)C2)OC1=O (stereo not drawn)	4%	58µM*	-34%	-8%	2	?	22µM*
O=[N+]([O-])c1c(NCCO)cc(N2CCC3(CC2)OCCO3)c2nonc12	13%	7%	-7%	-17%	.	.	.
COc1cc2ncc(C(=O)c3ccc(C)cc3)c(N3CCCCC3)c2cc1OC	-8%	?	2%	-8%	-8	-11%	14µM*
SMILES	GLS inhibitor	IDH1 R132H inh	rTrxR1 inhibitor	TrxR1 substrate	IDH1 autofl	IDH1 WT	mIDH1 confirm
Cc1cccc(N(C(=O)CCC(=O)Nc2cc(C)on2)C(C(=O)NC2CCCC2)c2ccc(C)o2)c1 (stereo not drawn)	6%	-26%	0%	3%	.	.	.
COC(=O)c1cccc(NC(=S)Nc2cccc(Cl)c2Cl)c1	-23%	-2%	-48%	14%[57.1 µM]	.	.	.
COc1ccc(S(=O)(=O)Nc2ccc(S(=O)(=O)Nc3ccc(F)cc3)cc2)cc1C	29%	?	5%[11.4 µM]	5%[11.4 µM]	-2	3%	40µM*
O=C(COC(=O)c1cc([N+](=O)[O-])ccc1Cl)NC1CCCC1	-25%	5%	?	-8%	.	.	.
Cc1ccc2onc(CC(=O)N3CCN(c4cccc(C)c4C)CC3)c2c1	1%	13%	10%[11.4 µM]	9%[11.4 µM]	.	.	.
C=CCn1c(SCc2nc3sc(C(=O)O)c(C)c3c(=O)[nH]2)nnc1-c1ccc(C(C)(C)C)cc1	-25%	?	7%	-2%	-5	2%	22µM*
COc1ccc(S(=O)(=O)Nc2ccc(O)c(Sc3ncn[nH]3)c2)cc1	?	8%	13%	13%	.	.	.
CCCCCCCCN1[C@@H](CC(C)=O)c2ccc(/C=C/C(C)=O)cc2S1(=O)=O	.	.	?	0%	.	.	.
CC1(C)CC(=O)C2=C(C1)N(c1cccnc1)C(N)=C(C#N)C2c1cccs1 (stereo not drawn)	27%	3%	?	-3%	.	.	.
CCc1nc(SCC(=O)N2CC(=O)Nc3ccccc32)c2c(C)c(C)sc2n1	7%	?	10%	1%	7	2%	32µM*
COc1ccc(C(=O)CC(Nc2ccc([N+](=O)[O-])cc2)c2ccc(OC)cc2)cc1 (stereo not drawn)	-10%	7%	21%	2%	.	.	.
Cc1cccc(CC(=O)NCc2nc3cccnc3n2Cc2ccc(F)cc2)c1	5%	-9%	8%[57.1 µM]	-3%[57.1 µM]	.	.	.
COc1ccc(S(=O)(=O)N=Nc2c(O)[nH]c3ccccc23)cc1	-7%	52µM*	-17%	-8%	-1	143%	?
